Bioassay records (PubChem BioAssay)
BRCA1 expr up: BRCA1 expression activation; 1.1% of 380,000 active; MCF7-BRCA1-FFLuc reporter, luminescence, 48 h; response scale: scaled: vehicle 0%, 10 µM genistein 100%; AID 624202; Potency, µM (series often up to 46.1 µM), most hits filed as activators; note: nearly all actives have a fitted effect of over 80% in size
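Cells: MCF7-BRCA1-FFLuc, 2000/well. Exposure: 48 h, 37 °C, 5% CO2. Read: luminescence, 15 min post-substrate. Controls: genistein 10 microM (maximal activation), DMSO (neutral).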
ELG1 repair inh: ELG1-dependent DNA repair inhibition | Potency, µM (top dose mostly 46.1 µM), most hits filed as inhibitors | 2.3% of 330,000 active | HEK293T ELG1-luciferase reporter, luminescence, 16 h; DNA damage induced by 5-fluorouridine | AID 504467; note: nearly all actives have a fitted effect of over 55% in size
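HEK293T cells expressing luciferase-tagged ELG1 (2,000/well) received 5-Fluorouridine plus compound or DMSO for 16 hr at 37 °C. Luciferase was read by ONE-Glo luminescence after 30 min at room temperature.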
RORg inh: ROR gamma (mouse) transcription inhibition | 5.4% of 310,000 active | Drosophila S2 Gal4-RORgamma UAS-luciferase reporter, 20 h | Potency, µM (doses to about 53.6 µM), usual class: inhibitors | P51450 | AID 2551; note: nearly all actives have a fitted effect of over 60% in size
Target sequence (P51450 whole entry, looked up, the tested form may be a part): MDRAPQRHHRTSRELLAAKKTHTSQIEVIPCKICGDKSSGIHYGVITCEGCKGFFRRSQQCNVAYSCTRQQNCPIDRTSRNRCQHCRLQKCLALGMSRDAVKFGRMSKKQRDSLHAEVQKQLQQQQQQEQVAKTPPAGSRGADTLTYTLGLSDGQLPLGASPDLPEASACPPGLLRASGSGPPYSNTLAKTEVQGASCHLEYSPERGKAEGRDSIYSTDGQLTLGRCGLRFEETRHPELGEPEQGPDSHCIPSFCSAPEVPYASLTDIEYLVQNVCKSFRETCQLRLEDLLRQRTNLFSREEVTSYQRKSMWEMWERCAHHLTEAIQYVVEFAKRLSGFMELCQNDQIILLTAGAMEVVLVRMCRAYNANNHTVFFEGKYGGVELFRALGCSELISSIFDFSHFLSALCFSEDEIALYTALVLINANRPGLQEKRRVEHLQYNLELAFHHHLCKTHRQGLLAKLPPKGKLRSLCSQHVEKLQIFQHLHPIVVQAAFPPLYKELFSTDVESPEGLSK
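Drosophila S2 cells stably expressing Gal4-DBD/mouse RORγ fusion under metallothionein promoter plus UAS-luciferase; compound 1 h, then 700 uM CuSO4 induction for 20 h at ambient temperature; inhibition read as reduced luminescence.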
p53 reactivation: re-activators of mutant p53; 0.063% of 320,000 active; AID 504706; Potency, µM (doses to about 92.2 µM), hits mostly activators; H1299 p53-A138V BP100-luciferase reporter, luminescence, 24 h; note: nearly all actives have a fitted effect of over 45% in size
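p53-null H1299 cells stably carrying temperature-sensitive p53-A138V and a BP100-luciferase reporter were pinned with compounds (4-point, 1:5 series) and held 24 hrs at 37 deg C. Luminescence was read 10 min after detection reagent.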
Giardia killer: kills Giardia lamblia; activity change, % at 7.66 µM, hits read low; AID 540267; Giardia lamblia trophozoite viability; 0.15% of 340,000 active; in the data active = activity change below about -80%; inconclusive = between about -30% and that limit;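 note: parasites exposed to compound for two days anaerobically before the ATP read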
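Giardia trophozoites, 100 cells per well, were exposed to compounds for 48 hrs at 37 deg C under anaerobic conditions; viability was then read as ATP content by bioluminescence after 15-30 min at room temperature.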
VP16 counter: inhibits Gal4-VP16 luciferase reporter, ROR gamma counter-screen | AID 2546 | Potency, µM (top dose mostly 53.6 µM), usual class: inhibitors | 3.5% of 310,000 active | Drosophila S2 Gal4-VP16 UAS-luciferase, luminescence, 20 h;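 note: Gal4-VP16 expression switched on by copper sulfate through the metallothionein promoter; nearly all actives have a fitted effect of over 50% in size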
Each line names hits and unclear results; the compound was inactive in the other large screens. The list is not random: actives were taken first. Their share in the collection is about 7.6%. Unless noted, calls come from the whole dose curve; as a rule, active = well fitted curve in the direction sought with a large enough effect; inconclusive = small, poorly fitted or top-dose-only effect, or another doubt; inactive = no such curve, though single readings can be large; an effect the other way counts as inactive or inconclusive.

CCc1ccc(CNC(=O)c2cc3c(C)nc4ccccc4c3o2)cc1	ELG1 repair inh 15µM, VP16 counter 18µM
COc1ccccc1Nc1nc(N)nc(CSC(=S)N2CC(C)CC(C)C2)n1 (centres undefined)	ELG1 repair inh inconclusive, RORg inh inconclusive, p53 reactivation inconclusive, VP16 counter 25.1µM
O=C(Cc1csc(Nc2nc(=S)[nH]c3ccccc23)n1)NCCCN1CCN(c2ccccc2F)CC1	RORg inh 2µM, Giardia killer inconclusive, VP16 counter 10µM
COc1ccc(C(C[N+](=O)[O-])c2c(-c3ccccc3)cc3ccccn23)cc1OC (centres undefined)	RORg inh 8.9µM, VP16 counter inconclusive (no result: ELG1 repair inh, p53 reactivation)
CC(C)Oc1cccc(NC(=O)C2(C)CCCN(C)C2)c1 (centres undefined)	none (no result: ELG1 repair inh, RORg inh, p53 reactivation, Giardia killer, VP16 counter)
CNC(=S)N/N=C(\C)c1ccc(Cl)s1	RORg inh 0.4µM, VP16 counter 1.1µM
Cc1cccc(C)c1NC(=S)NC1CCCCC1	RORg inh 6.31µM, VP16 counter 4.47µM
O=C(CN1CCOCC1)N/N=C/c1ccco1	none
C/C(=C\C(=O)c1ccc(Br)cc1)NNC(=O)c1ccccc1	none (no result: ELG1 repair inh, RORg inh, p53 reactivation, VP16 counter)
O=C(NNc1nc2c(F)cccc2s1)c1cc(=O)c2ccccc2o1	ELG1 repair inh inconclusive, RORg inh 10µM, p53 reactivation inconclusive, VP16 counter inconclusive
O=C(NCc1ccc(Cl)cc1)c1ccncc1	none (no result: p53 reactivation)
C[C@H](NC(=O)c1nc[nH]c1C(=O)N[C@@H](CCCCNC(=O)OC(C)(C)C)C(=O)OC(C)(C)C)C(=O)OC(C)(C)C	ELG1 repair inh inconclusive, RORg inh inconclusive, VP16 counter 13µM
Cn1cc(/C=N/NC(=O)c2ccccc2O)c2ccccc21	ELG1 repair inh inconclusive, RORg inh 0.56µM, VP16 counter 0.89µM
CN1CCN(C2=Cc3ccccc3Sc3cc(F)c(F)cc32)CC1	RORg inh 7.9µM, VP16 counter 7.9µM
CC1=C(C(=O)OC2CCCCC2)C(c2cccnc2)n2nnnc2N1 (centres undefined)	VP16 counter 16µM
CN(C)C=Nc1ncc2c3ccccc3n(CCN(C)C)c2c1C#N	ELG1 repair inh 6.51µM, VP16 counter inconclusive
CC(NC(=O)Cc1ccccc1)C(c1ccccc1)N1CCOCC1 (centres undefined)	none
COCCNC(=S)N/N=C(\C)c1ccc(O)cc1	ELG1 repair inh inconclusive, RORg inh 22.4µM, VP16 counter inconclusive
COc1cccc(C2NC(=S)NC3=C2CCc2ccccc23)c1 (centres undefined)	VP16 counter 0.282µM
CCOC(=O)C1CCCN(Cc2c(C(=O)N3CCOCC3)nc3ccccn23)C1 (centres undefined)	none
Cc1ccc(S(=O)(=O)C2(C(=O)Nc3nccs3)CC2)cc1	RORg inh inconclusive, VP16 counter inconclusive
Cn1c(=O)c(/C=C/c2ccccc2)nc2ccccc21	ELG1 repair inh inconclusive, RORg inh inconclusive, p53 reactivation inconclusive, Giardia killer inconclusive
Cc1nnc(NC(=O)CSc2nc3ccccc3[nH]2)s1	ELG1 repair inh inconclusive
CC(CCc1ccco1)NC(=O)c1cc2c(-c3ccccc3F)nn(C)c2s1 (centres undefined)	ELG1 repair inh 16.4µM, RORg inh inconclusive
CCc1cc2cc(C)cc(C)c2nc1SCC(=O)N1CCN(C(=O)c2ccco2)CC1	ELG1 repair inh 8.2µM
CSCCC(=O)N1CCN(CC(=O)N2CCCC2)CC1	ELG1 repair inh inconclusive, RORg inh 2.8µM, Giardia killer inconclusive
Cc1ccc(C(=O)CSc2nnc3c4ccccc4nc(C(C)(C)C)n23)cc1	ELG1 repair inh 16.4µM
O=C(Cn1c(=O)oc2ccccc21)Nc1nnc(N2CCCCCC2)s1	none
Cc1ccc(-c2cc(C(F)(F)F)n3ncc(C(=O)N4CCN(C)CC4)c3n2)cc1	ELG1 repair inh 9.2µM
COc1c2ccoc2nc2c(OC)cccc12	BRCA1 expr up 25.1µM, ELG1 repair inh inconclusive
CCNC(=S)N/N=C(\C)c1ccc(Cl)s1	RORg inh 0.71µM, VP16 counter 1.4µM
N#Cc1ccc(-c2ccc(F)cc2)nc1SCC(=O)Nc1sc2c(c1C#N)CCC2	ELG1 repair inh 6.51µM
O=C(CN1C(=O)NC2(CCCc3ccccc32)C1=O)c1ccc(F)cc1 (centres undefined)	ELG1 repair inh inconclusive (no result: RORg inh, VP16 counter)
COc1ccc(Nc2nnc(SCc3cc(=O)n4ccsc4n3)s2)cc1	none
Cc1cnc([N+](=O)[O-])n1CCOC(=O)NC(=O)c1ccccc1	Giardia killer inconclusive
O=C(O/N=C\c1ccc(N2CCCCC2)c([N+](=O)[O-])c1)c1ccc(Cl)cc1Cl	none
c1ccc(C(c2nnnn2C2CCCC2)N2CCCCCC2)nc1 (centres undefined)	none
N/C(=N\OC(=O)c1ccccc1Br)c1ccc([N+](=O)[O-])cc1	ELG1 repair inh inconclusive, RORg inh inconclusive, VP16 counter inconclusive (no result: p53 reactivation)
O=C(CSc1ccc(Cl)cc1)N1CCOCC1	ELG1 repair inh inconclusive
CCOC(=O)C1=C(C)N(C)C(=S)NC1c1cccc(Cl)c1Cl (centres undefined)	ELG1 repair inh inconclusive, RORg inh 4µM, VP16 counter inconclusive
COc1cc(OC)cc(-c2nc3ccccc3c(=O)n2OC(=O)c2ccc(C)c(C)c2)c1	ELG1 repair inh 10µM, RORg inh inconclusive, VP16 counter inconclusive
COc1ccc(NC(=O)c2cc(-c3ccco3)nc3ccccc23)cc1S(=O)(=O)N1CCOCC1	ELG1 repair inh 10µM
CSc1ccc(CN(C)CCc2ccccn2)cc1	p53 reactivation inconclusive
O=c1c2ccccc2nc(COc2ccccc2)n1/N=C/c1ccc(O)cc1O	ELG1 repair inh inconclusive
COc1ccc(C2CC(=O)c3cnc4c(-c5ccccc5)c(C)nn4c3C2)c(OC)c1 (centres undefined)	none (no result: ELG1 repair inh, RORg inh, p53 reactivation, Giardia killer, VP16 counter)
O=C1c2cccc3cc(Br)cc(c23)C(=O)N1Nc1ccc(Br)cc1	none
Cc1nc2oc3ccc(F)cc3c(=O)c2cc1C(=O)O	ELG1 repair inh inconclusive
O=C(CSc1nc2ccccc2c(=O)[nH]1)Nc1ccc(N2CCOCC2)cc1	VP16 counter inconclusive
COCC(=O)N1CCC[C@@]2(CCN(Cc3ccccc3OC)C2)C1	none (no result: BRCA1 expr up, ELG1 repair inh, p53 reactivation, Giardia killer)
COc1ccc(OC)c(NC(=O)CCN2CCN(c3ccccc3)CC2)c1	ELG1 repair inh inconclusive
Oc1csc(Cc2nc(-c3ccc(Br)cc3)cs2)n1	ELG1 repair inh inconclusive, RORg inh inconclusive
COCC(=O)Nc1ccc(OCc2ccccc2)cc1	BRCA1 expr up inconclusive, ELG1 repair inh inconclusive, p53 reactivation inconclusive
